# Reference: PubChem BioAssay (Tox21)
# Records with an inconclusive call do not appear. A call without a number means that no potency is given here. Calls of active or inactive are those of the source. The call rests on the fitted dose curve; in most records, active means well fitted curve in the direction sought with a large enough effect in the repeat runs; inconclusive means weak or mixed curves; inactive means no such curve, though single readings can be large; an effect the other way counts as inactive or inconclusive.
# Target: Nuclear receptor subfamily 1 group I member 3 (Homo sapiens) (UniProt Q14994)
# Assay: qHTS assay to identify small molecule antagonists of the constitutive androstane receptor (CAR) signaling pathway (AID 1224838);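 further: HepG2 cells stably expressing hCAR with CYP2B6 luciferase reporter stimulated by CITCO; nearly all actives have a fitted effect of over 40% in size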
# Conditions: HepG2-CYP2B6-hCAR luciferase, CITCO-stimulated, 24 h; series mostly up to 92.4 µM
# Method in brief: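 Read-out: ONE-Glo luciferase luminescence after 30 min at room temperature. HepG2-CYP2B6-hCAR double-stable cells, compounds in 15-point titration plus 50 nM CITCO final, 24 h at 37 C/5% CO2.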
# Nuclear receptor subfamily 1 group I member 3 (Homo sapiens), sequence (Q14994 whole entry, looked up): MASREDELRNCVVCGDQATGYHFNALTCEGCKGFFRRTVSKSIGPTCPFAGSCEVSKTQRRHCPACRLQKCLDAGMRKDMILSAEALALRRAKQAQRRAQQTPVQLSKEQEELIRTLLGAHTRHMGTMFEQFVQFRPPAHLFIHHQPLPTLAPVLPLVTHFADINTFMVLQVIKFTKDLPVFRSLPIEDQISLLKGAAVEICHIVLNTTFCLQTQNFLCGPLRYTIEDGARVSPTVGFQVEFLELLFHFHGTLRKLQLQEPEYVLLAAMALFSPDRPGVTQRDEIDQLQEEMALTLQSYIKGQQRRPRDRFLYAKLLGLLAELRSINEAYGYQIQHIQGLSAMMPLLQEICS
row,SMILES,Potency
1,ON(Cc1ccccc1)Cc1ccccc1,inactive
2,O=C(NCCCN1CCOCC1)c1ccc(Cl)cc1,inactive
3,CC(C)CCCCCOC(=O)CCCCC(=O)OCCCCCC(C)C,inactive
4,CNC(=O)N(c1ccccc1)c1ccccc1,inactive
5,O=C(OCCOCCO)c1ccccc1Nc1cccc(C(F)(F)F)c1,inactive

# Target: Nuclear receptor subfamily 1 group I member 3 (Homo sapiens) (UniProt Q14994)
# Assay: qHTS assay to identify small molecule agonists of the constitutive androstane receptor (CAR) signaling pathway (AID 1224839); further: nearly all actives have a fitted effect of over 15% in size; further: potency means the concentration at half of the fitted maximal effect
# Conditions: HepG2 hCAR CYP2B6-luciferase, agonist mode, 24 h; series mostly up to 92.4 µM
# Method in brief: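 HepG2-CYP2B6-hCAR cells, 2500/well, 4 h pre-incubation; compounds 15 conc.; PK11195 0.75 uM final; 24 h, 37 C/5% CO2; ONE-Glo luciferase read.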
row,SMILES,Potency
1,CCOC(=N)CC(=O)OCC,inactive
2,CC(C)(CCl)c1ccccc1,inactive
3,CCCOc1ccc(S(=O)(=O)N2CCN(CC)CC2)cc1-c1nc2c(CC)n(Cc3ccccn3)nc2c(=O)[nH]1,inactive
4,Nc1ccc(S(=O)(=O)O)cc1,inactive
5,CC(C)c1nnc2ccc(-c3ocnc3-c3cc(F)ccc3F)cn12,48.6 µM (active)
6,Cc1nccn1-c1ccc(Sc2cccc(C3(C(N)=O)CCOCC3)c2)cc1,9.69 µM (active)
7,Cc1cc(O)c2c(O)c3c(O)cccc3cc2c1,29.8 µM (active)
8,CC(=O)Oc1ccc2c(c1)CC[C@@H]1[C@@H]2CC[C@]2(C)[C@@H](O)CC[C@@H]12,9.44 µM (active)
9,CO/N=C1\CN(c2nc3c(cc2F)c(=O)c(C(=O)O)cn3C2CC2)CC1CN (configuration not stated),inactive
10,O=C(O)Cc1ccc(-c2ccccc2)cc1,inactive
11,NCC1CCCC(CN)C1 (configuration not stated),inactive
12,O=C(c1ccc(O)cc1)c1ccc(Cl)cc1,49.6 µM (active)
13,O=C(O)c1ccccc1NCCc1ccccc1,26.6 µM (active)
14,CCCCC(CC)C(=O)OCCOCCOCCOCCOC(=O)C(CC)CCCC (configuration not stated),inactive
15,CCOC(=O)c1ccccc1OC,inactive
16,CCCCCCCCCCOS(=O)(=O)O,inactive
17,C1COCO1,inactive
